Data on four compounds can be found in PubChem BioAssay.

Where “and” joins values, the source holds several entries; their conditions need not be identical. Identical values can stand only once. For some of these results: Results with a measured potency or affinity are listed apart. Calls of active or inactive are those of the source. Unless noted, no rule for the calls is given here.

Assay [1] is described as follows: polyglutamine-triggered caspase-3 activation inhibitors, cell-based (AID 1583). The settings on record: polyglutamine-induced caspase-3 activation, cell assay; stronger effect = higher value;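 tested at 10 µM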.
The nature of assay [2]: suppressors of polyQ aggregation in yeast, 75Q-TubU reporter (AID 1593). As to conditions: Yeast 75Q polyglutamine aggregation reporter.
Assay [3] can be described thus: rescue of polyQ-huntingtin neuronal dysfunction in worms, whole organism, C. elegans mechanosensory neurons, N-terminal huntingtin (AID 1599). As to conditions: touch response, stronger effect = higher value.
A short description of assay [4]: inhibitors of mitochondrial cytochrome c release, biochemical, purified mitochondria (AID 1603).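 Also: mouse liver mitochondria challenged with calcium chloride; signal normalized to the plate average as 100%.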 As to conditions: stronger effect = lower value.
The nature of assay [5]: inhibitors of polyQ protein aggregation (AID 1604). The settings on record: polyglutamine-induced protein aggregation inhibition assay; stronger effect = higher value; tested at 2.5 µM.
A short description of assay [6]: enhancers of glutamate uptake in motor neurons, MN-1 cell line (AID 1612).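 Also: tested at 1 µM final; 0% = mean of DMSO vehicle wells on each plate; positive means more glutamate uptake than control and negative means less.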 As to conditions: MN-1 motor neuron cells, stronger effect = higher value.
A short description of assay [7]: suppressors of polyglutamine aggregation in yeast, 75Q-TubH (AID 1616). The settings on record: S. cerevisiae 75Q-TubH polyglutamine aggregation suppression; stronger effect = higher value.
Assay [8] can be described thus: hESC survival regulators, cell-based (AID 493140).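 Also: cells exposed to compounds for four days before counting.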 As to conditions: human embryonic stem cell survival screen; stronger effect = higher value.
Assay [9] can be described thus: Cy5 fluorescence interference with SSB-bound oligo, artefact control for HCV NS3 helicase inhibitor project, biochemical, NIH Clinical Collection, E. coli SSB (AID 743268).
The test system of assay [10] is Hepatitis C virus NS3 helicase. Put plainly: HCV NS3 helicase inhibitors, primary screen, biochemical, fluorescence polarization, NIH Clinical Collection (AID 743270). As to conditions: NS3 helicase binding to Cy5-dT15 DNA, stronger effect = higher value, concentration not given here. Background: Polarisation of emitted light reports the rotation of a fluorescent probe.
For assay [11], the target named is Single-stranded DNA-binding protein (Escherichia coli (strain K12)) (UniProt P0AGE0). Nature of the assay: E. coli SSB displacement from DNA, counter-screen for HCV NS3 helicase inhibitor project, biochemical, fluorescence polarization, NIH Clinical Collection (AID 743271; in the data active = inhibition above about 28%). The settings on record: stronger effect = higher value, concentration not given here. (In general: A counterscreen serves to expose hits that act by an unwanted route or on another target.)

A short description of assay [12]: fluorescence interference in NS3h assay format, artefact control for HCV NS3 helicase inhibitor project, biochemical, NIH Clinical Collection (AID 743272).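 Also: HCV NS3 helicase with a Cy5 labelled single stranded DNA probe.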 The settings on record: fluorescence interference counterscreen, stronger effect = lower value.
Assay [13] in a line: modulation of C. elegans fzo-1 (AID 1259413).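 Also: fzo-1 mutant C. elegans worms in liquid wells.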 The settings on record: C. elegans fzo-1 modulator screen, mean read-out; stronger effect = higher value.
The nature of assay [14]: viability rescue of complex I mutant cybrids, primary screen, cell-based, galactose medium, ATP luminescence (AID 1645843;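 active = z-score of at least 1.8 in each of two replicates, scored against plate mean and spread of sample wells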;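 also: positive z means more ATP and so rescue of galactose-driven cybrid death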). The settings on record: complex I mutant cybrid cells, 72 h, stronger effect = higher value.
A further assay concerns F380Y/beta1. Put plainly: modulators of BK channel variants, profiling panel, selectivity assay, cell-based, U2OS BacMam, thallium flux, beta subunits (AID 1259406;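 active = thallium flux through the channel raised or lowered by more than 3 SD from vehicle-only wells, actives on both sides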;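 also: initial slope of Thallos dye fluorescence rise after thallium is added; log ratio against the mean of 0.3% DMSO vehicle wells on the same plate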). The settings on record: at 30 µM.
Another assay deals with F380Y/beta4. Described as above. The settings on record: at 30 µM.
Another assay has as its system R275C/beta4. Described as above. The settings on record: at 30 µM.
In another assay the test system is R275C/Slo1WT/beta2. The assay is described as above. The settings on record: at 30 µM.
Assay [15] is described as follows: liver-stage malaria parasite growth inhibition, primary screen, cell-based, HepG2, luciferase luminescence, HepG2 viability (AID 624349; in the data active = parasite load remaining mostly below about 12%, no sharp cut-off; inactive = mostly above about 10%;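 also: 100% = mean of DMSO negative control wells on the same plate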). The settings on record: P. berghei liver stage in HepG2, luciferase luminescence, concentration not given here; parasite load remaining: stronger effect = lower value; viability: measured here: HepG2 viability without parasites.

In the case of `CC(CN1c2ccccc2Sc2ccccc21)N(C)C` (stereo not drawn), the figures for the inhibition in assay [1], in assay [10] and in [11] were -21.1%, -5% (inactive) and 3.34% (inactive), respectively. This compound came in with a score in [2] of 1.87. In addition, in assay [3], the rescue above control worked out at 27.9. The cytochrome c release ratio in [4] amounted to 0.77. The same compound registered an inhibition of aggregation in [5] of 66.7%. Besides, the glutamate uptake change in assay [6] was 9.05%. Besides, in assay [7], the aggregation suppression score is 1.37. Moreover, the survival in [8] is 1.42 (inactive). The fluorescence ratio in assay [9] was 0.91 (inactive); in assay [12], 0.93 (inactive). The mean signal in assay [13] is 245 (inactive). For the same compound, the z-score in [14] was -1.14 (inactive) and -0.84 (inactive) and -0.715 (inactive). Also, the log fold change Tl+ flux with F380Y/beta1 is 0.16 (active); with F380Y/beta4, 0.26 (active); with R275C/beta4, 0.0949 (inactive); in the assay on R275C/Slo1WT/beta2, -0.0568 (inactive).
On to `CN(C)C(=O)Oc1ccc[n+](C)c1`, for which the figures for the inhibition in assay [1], in assay [10] and in [11] were 18.4%, 0.45% (inactive) and 0.29% (inactive), respectively. The compound further gave a score in assay [2] of 1.37. The compound also gave a rescue above control in [3] of -0.24. In addition, the cytochrome c release ratio in assay [4] was determined as 0.97. The inhibition of aggregation in [5] turned out to be 27%. In addition, the glutamate uptake change in assay [6] is -0.9%. Besides, the aggregation suppression score in assay [7] stood at 1.35. Also, the parasite load remaining in [15] was 46.4% (inactive) and 38.1% (inactive) and 33.2% (inactive). The viability in assay [15] is 90.6% and 93.2% and 82.1%. The fluorescence ratio in [9] is 1.01 (inactive); in assay [12], 0.97 (inactive). Moreover, the mean signal in assay [13] was 265 (inactive). Besides, the z-score in assay [14] was 0.81 (inactive) and 0.62 (inactive). Further, the log fold change Tl+ flux in the assay on F380Y/beta1 was 0.0465 (inactive); in the assay with F380Y/beta4 it was -0.0469 (inactive); in the assay with R275C/beta4, -0.0147 (inactive); in the assay with R275C/Slo1WT/beta2, 0.0451 (inactive).
As to `CSc1ccc2c(c1)N(CCC1CCCCN1C)c1ccccc1S2` (stereo not drawn), the inhibition in [1] is 43.3%; in [10], -5% (inactive); in assay [11], 0.29% (inactive). For the same compound, the score in assay [2] was 0.94. This compound registered a rescue above control in [3] of 0. Further, the cytochrome c release ratio in [4] worked out at 0.4. In assay [5], this compound returned an inhibition of aggregation of 7.32%. Also, the glutamate uptake change in [6] was -2.39%. Further, the aggregation suppression score in assay [7] was 0.91. In addition, the survival in assay [8] was 2.08 (inactive). Moreover, the figures for the fluorescence ratio in [9] and in assay [12] were 1.05 (inactive) and 0.85 (inactive), respectively. In addition, the mean signal in [13] is 275 (inactive). In addition, the z-score in assay [14] was -1.38 (inactive) and -1.5 (inactive) and -2.41 (inactive). The log fold change Tl+ flux was 0.338 (active) in the assay on F380Y/beta1, 0.259 (active) in the assay with F380Y/beta4, 0.753 (active) in the assay on R275C/beta4 and -0.146 (active) in the assay on R275C/Slo1WT/beta2.
Take `NC(=O)N1c2ccccc2C=Cc2ccccc21`: the inhibition in assay [1] is 9.92%; in assay [10] it was -3.18% (inactive); in assay [11] it was -3.53% (inactive). Besides, in assay [2], the score was determined as 1.24. Moreover, in assay [3], the rescue above control is -11.1. Also, in assay [4], the cytochrome c release ratio is 1.51. This compound yielded an inhibition of aggregation in [5] of 83.1%. In addition, in assay [6], the glutamate uptake change was -6.72%. The aggregation suppression score in [7] is 1.82. The survival in assay [8] is 26.6 (inactive). Further, the results for the fluorescence ratio in assay [9] and in assay [12] were 1.03 (inactive) and 1.04 (inactive), respectively. For the same compound, the mean signal in assay [13] is 259 (inactive). The z-score in assay [14] was 0.21 (inactive) and 0.34 (inactive) and 0.265 (inactive). For the same compound, the log fold change Tl+ flux in the assay on F380Y/beta1 was -0.00275 (inactive); in the assay with F380Y/beta4, -0.00351 (inactive); in the assay with R275C/beta4 it was -0.0824 (inactive); in the assay on R275C/Slo1WT/beta2, -0.0474 (inactive).

As usually defined, the inhibition is the change of the read-out against control, counted positive when it falls. The term viability denotes a per cent measure of how many cells are alive, often set against a control.
